Each structure is given as a SMILES string. Where “and” joins values, the source holds several entries; their conditions need not be identical. Equal values may be shown once. Compounds without any hit were thinned out: in the full panel of roughly 83,000, 20% have a hit.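 The endpoint reported here, percent growth, reads 100 for growth as untreated, 0 for no net growth and -100 for all cells dead.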 Calls of active or inactive are those of the source. The calls were made as follows: active = growth percent below 10; inactive = the rest.

What all share (test): NCI-60 one-dose screen, 48 h (100 = growth as untreated, 0 = no growth, -100 = all killed)
In one assay the test system is NCI-H23 lung. The note with it: 10 µM unless noted.
In another assay the test system is HOP-62 NSCLC. The conditions noted are these: 10 µM unless noted.
A further assay relates to NCI-H460 lung. The conditions noted are these: 10 µM unless noted.
Another assay concerns HOP-92 NSCLC. The note with it: 10 µM.
A further assay concerns NCI-H522 lung. The conditions noted are these: 10 µM.
Another assay deals with A549/ATCC NSCLC. The conditions noted are these: 10 µM unless noted.
Another assay has as its system 786-0 renal. The conditions noted are these: 10 µM unless noted.
The test system of the next assay is COLO 205 colon. The note with it: 10 µM unless noted.
For another assay, the system named is NCI-H322M lung. The conditions noted are these: 10 µM unless noted.

Regarding `O=C(CO)C(O)C(O)C(O)C(O)CO` (stereo not given), the growth was 104% (inactive) and 102% (inactive) in the assay on NCI-H23 lung; 105% (inactive) in the assay on HOP-62 NSCLC; 109% (inactive) and 108% (inactive) in the assay with NCI-H460 lung; 116% (inactive) and 105% (inactive) with HOP-92 NSCLC; 102% (inactive) and 108% (inactive) in the assay with NCI-H522 lung; 97.5% (inactive) and 96.1% (inactive) in the assay with A549/ATCC NSCLC. Moreover, the growth with 786-0 renal is 105% (inactive); with COLO 205 colon, 107% (inactive) and 103% (inactive).
`Nc1ncnc2c1ncn2C1OC(COP(=O)(O)O)C(O)C1O` (stereo not given): the growth in the assay on NCI-H23 lung is 110% (inactive); with HOP-62 NSCLC, 115% (inactive); in the assay on HOP-92 NSCLC, 103% (inactive); in the assay with NCI-H522 lung, 114% (inactive); in the assay on A549/ATCC NSCLC, 114% (inactive); in the assay on 786-0 renal, 105% (inactive). Moreover, the growth in the assay on COLO 205 colon was 130% (inactive).
Take `CCN(CCNS(C)(=O)=O)c1ccc(N)c(C)c1`: the growth was 99.2% (inactive) and 85.9% (inactive) with NCI-H23 lung; 106% (inactive) and 111% (inactive) in the assay on HOP-62 NSCLC; 107% (inactive) and 99.7% (inactive) in the assay on NCI-H460 lung; 84.4% (inactive) in the assay on HOP-92 NSCLC; -70.5% (active) with NCI-H522 lung; 109% (inactive) in the assay on A549/ATCC NSCLC. Moreover, the growth with 786-0 renal is 89% (inactive) and 95.7% (inactive); in the assay with COLO 205 colon, 69.6% (inactive) and 107% (inactive).
For the compound `c1ccc(-c2nc3ccccc3s2)cc1`, the growth was 88.2% (inactive) with NCI-H23 lung; 81.1% (inactive) in the assay on NCI-H322M lung; 76.3% (inactive) in the assay on HOP-62 NSCLC; 97.5% (inactive) in the assay on NCI-H460 lung; 82.4% (inactive) in the assay with HOP-92 NSCLC; 105% (inactive) in the assay on A549/ATCC NSCLC. Also, the growth was 105% (inactive) in the assay on 786-0 renal and 110% (inactive) in the assay with COLO 205 colon.
Consider `O=C(O)/C=C\C(=O)Nc1cccc2ccccc12`, for which the growth with NCI-H23 lung is 106% (inactive) and 91.4% (inactive); in the assay with HOP-62 NSCLC, 96% (inactive) and 104% (inactive); with NCI-H460 lung, 101% (inactive) and 111% (inactive); with HOP-92 NSCLC, 115% (inactive); in the assay on NCI-H522 lung, 79.3% (inactive) and 100% (inactive); with A549/ATCC NSCLC it was 99.9% (inactive) and 105% (inactive). For the same compound, the growth was 113% (inactive) and 111% (inactive) in the assay on 786-0 renal; 95.4% (inactive) and 108% (inactive) in the assay on COLO 205 colon.
With `OCC1OC(O)C(O)C(O)C1O` (stereo not given), the growth with NCI-H23 lung is 102% (inactive); in the assay with NCI-H322M lung it was 155% (inactive); with HOP-62 NSCLC, 98.9% (inactive); in the assay on NCI-H460 lung, 100% (inactive); in the assay with HOP-92 NSCLC, 85.9% (inactive); with NCI-H522 lung, 85.7% (inactive). The growth in the assay with A549/ATCC NSCLC was 108% (inactive); in the assay on 786-0 renal, 110% (inactive); in the assay with COLO 205 colon, 108% (inactive).
In the case of `CC(=O)NCC(=O)c1ccc([N+](=O)[O-])cc1`, the growth with NCI-H23 lung is 95% (inactive); with NCI-H322M lung, 103% (inactive); in the assay on HOP-62 NSCLC, 95.8% (inactive); in the assay on NCI-H460 lung it was 104% (inactive); with HOP-92 NSCLC it was 108% (inactive); with NCI-H522 lung, 109% (inactive). The values for the growth with A549/ATCC NSCLC, in the assay on 786-0 renal and with COLO 205 colon were 101% (inactive), 103% (inactive) and 105% (inactive), respectively.
`O=C1CSC2=NCCN12`: the growth is 87.7% (inactive) and 90% (inactive) with NCI-H23 lung; 90.9% (inactive) and 95.9% (inactive) with HOP-62 NSCLC; 96.3% (inactive) and 99.3% (inactive) in the assay with NCI-H460 lung; 112% (inactive) and -2.23% (active) in the assay on HOP-92 NSCLC; 59.3% (inactive) and 99.1% (inactive) with NCI-H522 lung; 92.9% (inactive) and 113% (inactive) in the assay on A549/ATCC NSCLC. The growth with 786-0 renal is 80.7% (inactive) and 61.7% (inactive); with COLO 205 colon, 104% (inactive) and 127% (inactive).
Consider `CC[C@H](CC[C@@H](C)[C@H]1CC[C@H]2[C@@H]3CC=C4C[C@@H](O)CC[C@]4(C)[C@H]3CC[C@]12C)C(C)C`, for which the growth with NCI-H23 lung is 5.59% (active) and 96.6% (inactive); in the assay on NCI-H322M lung it was 92.6% (inactive) and 103% (inactive); in the assay on HOP-62 NSCLC it was 108% (inactive) and 101% (inactive); in the assay on NCI-H460 lung, 105% (inactive) and 107% (inactive); in the assay with HOP-92 NSCLC, 83.5% (inactive); in the assay with NCI-H522 lung it was 18.7% (inactive) and 97% (inactive). Also, the growth is 102% (inactive) in the assay on A549/ATCC NSCLC; 95.3% (inactive) and 106% (inactive) with 786-0 renal; 103% (inactive) and 107% (inactive) in the assay on COLO 205 colon.
Take `CC1=C/C(O)CC(=O)Cc2nc(co2)C(=O)N2CCC=C2C(=O)OC(C(C)C)C(C)/C=C\C(=O)NC/C=C\1` (stereo not given): the growth in the assay with NCI-H23 lung is 78.7% (inactive); in the assay on NCI-H322M lung, 102% (inactive); in the assay on NCI-H460 lung it was 102% (inactive); in the assay on HOP-92 NSCLC, 88.7% (inactive); with NCI-H522 lung, 21.8% (inactive); in the assay on A549/ATCC NSCLC, 83% (inactive). Besides, the results for the growth in the assay with 786-0 renal and in the assay on COLO 205 colon were 2.53% (active) and 74.3% (inactive), respectively.
With `COc1ccc(Nc2ccc3ccccc3c2)cc1`, the growth was 81.5% (inactive) in the assay on NCI-H23 lung; 67.9% (inactive) with HOP-62 NSCLC; 94.1% (inactive) in the assay on NCI-H460 lung; 84.3% (inactive) in the assay with 786-0 renal; 94% (inactive) in the assay with COLO 205 colon.
`NC1CCC(C(=O)O)CC1` (stereo not given): the growth in the assay with NCI-H23 lung was 111% (inactive) and 108% (inactive); with HOP-62 NSCLC it was 100% (inactive) and 91.2% (inactive); in the assay with NCI-H460 lung it was 98.9% (inactive) and 104% (inactive); in the assay on HOP-92 NSCLC it was 83.3% (inactive) and 91.7% (inactive); in the assay on NCI-H522 lung, 97.4% (inactive) and 96% (inactive); in the assay on A549/ATCC NSCLC it was 107% (inactive) and 108% (inactive). The growth in the assay on 786-0 renal was 102% (inactive) and 103% (inactive); in the assay with COLO 205 colon, 105% (inactive) and 107% (inactive).

Source of the values: PubChem BioAssay (NCI).
